Measurements from PubChem BioAssay (NCATS).
Records with an inconclusive call do not appear. A number with no mark means an inactive call. Calls of active or inactive are those of the source. The call rests on the fitted dose curve; in most records, active means well fitted cell-killing curve with a large enough effect; inconclusive means small, poorly fitted or top-dose-only effect; inactive means no such curve, though single readings can be large or run the other way.
On the % scale 0 is the no-effect control and ±100 the full control effect; potency means the concentration at half of the fitted maximal effect.

Assay: qHTS of pediatric cancer cell lines to identify multiple opportunities for drug repurposing: Confirmatory screen for TC32 cells (AID 1347118);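 further: cells exposed to compound for 48 h before the read; nearly all actives have a fitted effect of over 65% in size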
Conditions: TC32 Ewing sarcoma cells viability qHTS; series mostly up to 45.9 µM; activity change, negative = cytotoxicity: at the top concentration
Text: Drug repurposing or repositioning has been offered as a strategy for drug development in oncology programs. This approach has special potential for childhood cancers and other rare or orphan diseases, where the expected return on new drug development has been a disincentive to pharmaceuticals.
In this project we exploit the poly-pharmacology of drugs to discover new indications via phenotypic screening of a panel of 19 well-characterized cell lines derived from solid tumors seen in children and adolescents. The goal is to identify approved drugs with previously unrecognized anticancer properties that has the potential to reveal new mechanisms and biological processes involved in carcinogenesis or drug resistance. We employed a titration-based paradigm (quantitative high-throughput screening or qHTS), where all compounds were tested at multiple concentrations for their effect on cell viability. Concentration-response curves (CRCs) were derived directly from the primary screen, and both potency and efficacy values were used to identify compounds with robust bioactivity profiles. We screened the NIH Chemical Genomics Center (NCGC) Pharmaceutical Collection (NPC) and Mechanism Interrogation Plate (MIPE) small molecule collections of approved and investigational compounds against these cell lines; and measured metabolically active cells after 48 hours of compound treatment as a proxy for cell viability.
Assay Submitter: Nathalia J. Martinez, National Center for Advancing Translational Sciences, National Institutes of Health, Rockville, MD, USA; email: natalia.martinez@nih.gov
[1] Shen, M et al. Quantitative high-throughput phenotypic screening of pediatric cancer cell lines identifies multiple opportunities for drug repurposing. Oncotarget 2017 Dec 19;9(4):4758-4772. PMID 29435139.
The cells were obtained from University of North Carolina (UNC), Pediatric Preclinical Testing Program (PPT), and Coriell Institute (CI).
qHTS cell viability assay:
Cells were assayed in growth media at a density of 500-1,000 cells/well. Five microliters of cells were dispensed into 1,536-well, white, solid-bottom, TC-treated plates (Greiner Bio One) using a multidrop dispenser and incubated at 37 degrees C, 5% CO2, under a humidified atmosphere for 5 hours. Twenty-three nanoliters of compounds and controls (neutral control DMSO or positive control bortezomib at final concentration of 2.3 uM) were subsequently transferred by Kalypsys pintool. For primary screens, the MIPE collection was tested at 11-point dilutions (final concentrations range from 0.78 nM to 46 µM) and the NPC collection at 8-point dilutions (final concentrations range from 0.59 nM to 46 µM). Compounds tested in follow-up screens were assayed at 11-point dilutions. Cells were incubated for 48 hours, followed by addition of 3 uL of CellTiter-Glo (Promega). After a 15min incubation at room temperature, samples were analyzed for luminescence intensity using a ViewLux High-throughput CCD imager equipped with clear filters.
For `CC(CCc1ccc(O)cc1)NCCc1ccc(O)c(O)c1` (configuration not stated), the Potency was 20.8 µM (active).
For `O=C1c2c(O)ccc(O)c2C(=O)c2c(NCCNCCO)ccc(NCCNCCO)c21`, the Potency was 0.131 µM (active).
In the case of `Clc1ccc2nsnc2c1NC1=NCCN1`, the “activity change, negative = cytotoxicity” value was -27.5%.
For `CC#C[C@]1(O)CC[C@H]2[C@@H]3CCC4=CC(=O)CCC4=C3[C@@H](c3ccc(N(C)C)cc3)C[C@@]21C`, the Potency was 18.5 µM (active).
For `CCCCc1oc2ccccc2c1C(=O)c1cc(I)c(OCCN(CC)CC)c(I)c1`, the Potency was 28.2 µM (active).
With `CC(COc1ccccc1)N(CCCl)Cc1ccccc1` (configuration not stated) the Potency was 7.37 µM (active).
For `CC[C@@]1(O)C(=O)OCc2c1cc1n(c2=O)Cc2cc3c(CN(C)C)c(O)ccc3nc2-1`, the Potency was 0.0585 µM (active).
With `COc1cc2c(c(OC)c1OC)-c1ccc(OC)c(=O)cc1[C@@H](NC(C)=O)CC2` the Potency was 0.0355 µM (active).
In the case of `O=C(Nc1ccc([N+](=O)[O-])cc1Cl)c1cc(Cl)ccc1O`, the Potency was 2.04 µM (active).
For `CN(Cc1cnc2nc(N)nc(N)c2n1)c1ccc(C(=O)N[C@@H](CCC(=O)O)C(=O)O)cc1`, the Potency was 0.0369 µM (active).
In the case of `NC(=O)NO`, the Potency was 20.8 µM (active).
For `CN(C)CCCN1c2ccccc2CCc2ccc(Cl)cc21`, the “activity change, negative = cytotoxicity” value was -20%.
For `NC12CC3CC(CC(C3)C1)C2`, the “activity change, negative = cytotoxicity” value was -6.55%.
With `CC(C)Cc1ccc(C(C)C(=O)O)cc1` (configuration not stated) the Potency was 3.69 µM (active).
In the case of `O=C(c1ccc(OCCN2CCCCC2)cc1)c1c(-c2ccc(O)cc2)sc2cc(O)ccc12`, the Potency was 16.5 µM (active).
With `Clc1ccc(C(c2ccccc2Cl)C(Cl)Cl)cc1` (configuration not stated) the “activity change, negative = cytotoxicity” value was -27.2%.
For `COC(=O)Nc1nc2ccc(C(=O)c3cccs3)cc2[nH]1`, the Potency was 0.131 µM (active).
